Experimental data published in PMC5700166.

How the values were obtained:
Experiment in all cases: protein-binding microarray (PBM); PBM: ~300 nM protein, 6 mM HEPES pH 7.8, 80 mM KCl, 0.5 mM EDTA, 0.5 mM EGTA, 6% glycerol, 35 ng/ul poly-dIdC, 1% milk, 1 h, room temperature; Ap Aiptasia and Nv Nematostella (sea anemones) / Co Capsaspora / Aq Amphimedon (sponge) / Dm Drosophila / Hu human; RHD is the Rel homology domain; high values mean tight binding
Settings in all cases: dsDNA, one strand shown
[1] = molecular target: T1, GST-Ap-NF-kB RHD (Exaiptasia pallida (Aiptasia), UniProt A0A913YAJ5 2-422)
T1 sequence: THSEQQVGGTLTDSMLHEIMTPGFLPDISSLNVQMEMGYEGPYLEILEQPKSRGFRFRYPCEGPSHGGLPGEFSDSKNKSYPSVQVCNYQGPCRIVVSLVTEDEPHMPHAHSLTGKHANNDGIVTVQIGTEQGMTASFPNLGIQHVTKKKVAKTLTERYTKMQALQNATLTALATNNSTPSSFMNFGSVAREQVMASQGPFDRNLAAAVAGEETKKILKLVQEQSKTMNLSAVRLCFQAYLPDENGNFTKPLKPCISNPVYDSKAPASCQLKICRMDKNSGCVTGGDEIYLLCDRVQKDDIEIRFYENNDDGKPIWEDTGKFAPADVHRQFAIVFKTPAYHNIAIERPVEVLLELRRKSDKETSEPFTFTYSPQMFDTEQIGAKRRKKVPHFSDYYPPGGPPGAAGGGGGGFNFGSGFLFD

[2] = molecular target: T2, GST-Nv-NF-kB (Cys allele) (Nematostella vectensis, UniProt E5G601 2-411)
T2 sequence: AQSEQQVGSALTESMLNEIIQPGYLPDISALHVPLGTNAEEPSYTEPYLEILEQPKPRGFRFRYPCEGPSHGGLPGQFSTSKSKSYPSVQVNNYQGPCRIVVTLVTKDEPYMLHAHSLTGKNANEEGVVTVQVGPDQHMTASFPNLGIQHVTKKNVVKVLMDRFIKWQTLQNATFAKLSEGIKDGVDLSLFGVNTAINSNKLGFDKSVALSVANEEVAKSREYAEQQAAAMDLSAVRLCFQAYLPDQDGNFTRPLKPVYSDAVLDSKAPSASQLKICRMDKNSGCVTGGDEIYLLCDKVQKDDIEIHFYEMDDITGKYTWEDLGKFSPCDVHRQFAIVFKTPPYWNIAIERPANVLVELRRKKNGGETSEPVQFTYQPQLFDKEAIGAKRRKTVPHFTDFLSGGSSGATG

[3] = molecular target: T3, GST-Co-NF-kB (Capsaspora owczarzaki, UniProt F1ARL5 200-546)
T3 sequence: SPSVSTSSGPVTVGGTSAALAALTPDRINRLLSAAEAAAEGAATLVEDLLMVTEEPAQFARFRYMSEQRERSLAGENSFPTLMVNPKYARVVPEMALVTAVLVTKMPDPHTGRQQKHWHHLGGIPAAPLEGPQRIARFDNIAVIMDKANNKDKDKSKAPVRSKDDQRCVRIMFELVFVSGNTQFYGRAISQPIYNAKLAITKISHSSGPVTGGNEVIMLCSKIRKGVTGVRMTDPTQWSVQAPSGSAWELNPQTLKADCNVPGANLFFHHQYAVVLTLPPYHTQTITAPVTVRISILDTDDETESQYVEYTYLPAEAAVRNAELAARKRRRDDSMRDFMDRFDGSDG

[4] = molecular target: T4, GST-Dm-Relish (Drosophila melanogaster, UniProt Q94527 99-473)
T4 sequence: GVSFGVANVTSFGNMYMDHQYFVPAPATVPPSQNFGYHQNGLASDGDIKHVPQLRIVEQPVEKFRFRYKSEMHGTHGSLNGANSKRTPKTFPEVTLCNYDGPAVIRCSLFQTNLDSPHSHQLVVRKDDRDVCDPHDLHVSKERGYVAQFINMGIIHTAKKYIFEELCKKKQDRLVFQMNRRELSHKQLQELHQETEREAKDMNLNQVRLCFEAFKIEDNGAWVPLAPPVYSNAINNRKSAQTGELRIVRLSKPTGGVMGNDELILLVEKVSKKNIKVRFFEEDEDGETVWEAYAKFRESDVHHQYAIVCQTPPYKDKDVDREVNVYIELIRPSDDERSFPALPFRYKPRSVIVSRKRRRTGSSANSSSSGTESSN

[5] = molecular target: T5, GST-Aq-NF-kB (Amphimedon queenslandica, UniProt A9Y5G7 2-389)
T5 sequence: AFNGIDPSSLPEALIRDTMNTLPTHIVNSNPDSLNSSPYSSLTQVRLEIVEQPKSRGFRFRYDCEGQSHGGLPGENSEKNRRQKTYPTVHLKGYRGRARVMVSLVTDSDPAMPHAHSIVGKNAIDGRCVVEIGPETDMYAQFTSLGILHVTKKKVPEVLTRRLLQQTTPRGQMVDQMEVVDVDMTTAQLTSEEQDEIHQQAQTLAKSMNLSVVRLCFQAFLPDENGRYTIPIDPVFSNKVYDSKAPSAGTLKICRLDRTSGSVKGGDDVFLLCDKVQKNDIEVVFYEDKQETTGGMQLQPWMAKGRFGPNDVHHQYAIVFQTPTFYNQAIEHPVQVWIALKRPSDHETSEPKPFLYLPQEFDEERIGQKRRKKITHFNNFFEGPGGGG

[6] = molecular target: GST-Hu-p50 (Homo sapiens, UniProt P19838 7-356)
GST-Hu-p50, sequence (P19838 7-356): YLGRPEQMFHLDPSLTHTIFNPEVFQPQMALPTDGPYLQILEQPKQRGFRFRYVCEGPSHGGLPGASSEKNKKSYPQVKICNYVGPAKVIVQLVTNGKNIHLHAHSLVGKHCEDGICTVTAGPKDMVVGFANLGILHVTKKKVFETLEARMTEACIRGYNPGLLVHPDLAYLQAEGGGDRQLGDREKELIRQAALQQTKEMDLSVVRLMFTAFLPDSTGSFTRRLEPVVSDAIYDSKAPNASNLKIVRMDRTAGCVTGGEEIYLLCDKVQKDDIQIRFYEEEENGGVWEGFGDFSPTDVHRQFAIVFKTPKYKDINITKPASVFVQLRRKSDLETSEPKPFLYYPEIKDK

| Sequence | binding signal [1] | binding signal [2] | binding signal [3] | binding signal [4] | binding signal [5] | binding signal [6] |
| --- | --- | --- | --- | --- | --- | --- |
| CCGATTAACATCATACTTCCCCATGATGTTAATCGGGTCTTGATTCGCTTGACGCTGCTG | 3.97 z-score | 4.88 z-score | 4.69 z-score | 3.18 z-score | 3.58 z-score | 4.41 z-score |
| CCGATTAACATCAAACATCCCCCTGATGTTAATCGGGTCTTGATTCGCTTGACGCTGCTG | 6.59 z-score | 6.38 z-score | 5.97 z-score | 6.53 z-score | 6.6 z-score | 5.44 z-score |
| CCGATTAACATCACGGGAAGTACTGATGTTAATCGGGTCTTGATTCGCTTGACGCTGCTG | 1.21 z-score | 1.43 z-score | 1.57 z-score | 8.29 z-score | 3.28 z-score | 1.09 z-score |
| CCGATTAACATCAAAAGCCCCCTTGATGTTAATCGGGTCTTGATTCGCTTGACGCTGCTG | 6.3 z-score | 6.73 z-score | 1.89 z-score | 7.9 z-score | 6.88 z-score | 6.5 z-score |
| CCGATTAACATCACGAAAACCCCTGATGTTAATCGGGTCTTGATTCGCTTGACGCTGCTG | 6.45 z-score | 5.36 z-score | 2.45 z-score | 7.06 z-score | 5.3 z-score | 6.06 z-score |
| CCGATTAACATCAGGGGGTTAAATGATGTTAATCGGGTCTTGATTCGCTTGACGCTGCTG | 4.33 z-score | 4.07 z-score | 3.62 z-score | 5.86 z-score | 4.49 z-score | 4.29 z-score |
| CCGATTAACATCAGGGGGAGGGATGATGTTAATCGGGTCTTGATTCGCTTGACGCTGCTG | 4.44 z-score | 4.45 z-score | 5.87 z-score | 3.28 z-score | 4.21 z-score | 4.01 z-score |
| CCGATTAACATCAGGCATCCCCCTGATGTTAATCGGGTCTTGATTCGCTTGACGCTGCTG | 6.28 z-score | 5.13 z-score | 3.74 z-score | 6.22 z-score | 6.35 z-score | 5.3 z-score |
| CCGATTAACATCACCCCGCCCCCTGATGTTAATCGGGTCTTGATTCGCTTGACGCTGCTG | 4.32 z-score | 3.28 z-score | 3.91 z-score | 4.16 z-score | 4.28 z-score | 4.24 z-score |
| CCGATTAACATCACAACGACCCCTGATGTTAATCGGGTCTTGATTCGCTTGACGCTGCTG | 2.27 z-score | 1.3 z-score | 1.28 z-score | 1.08 z-score | 2.48 z-score | 1.12 z-score |
| CCGATTAACATCACCGAACCCCCTGATGTTAATCGGGTCTTGATTCGCTTGACGCTGCTG | 5.86 z-score | 3.55 z-score | 2.04 z-score | 4.86 z-score | 3.82 z-score | 5.57 z-score |
| CCGATTAACATCAGGGGGTTCACTGATGTTAATCGGGTCTTGATTCGCTTGACGCTGCTG | 5.94 z-score | 4.09 z-score | 2.91 z-score | 10.4 z-score | 5.84 z-score | 5.34 z-score |
